Assay outcomes: PubChem BioAssay, National Center for Advancing Translational Sciences (NCATS)
SW480 rereplic: A quantitative high throughput screen for small molecules that induce DNA re-replication in SW480 colon adenocarcinoma cells; SW480 DNA re-replication, Hoechst DNA content imaging, 48 h; AID 624297, 2012; 340,000 tested, 1.8% active; Potency, µM (doses to about 46.1 µM), most hits filed as activators; further: nearly all actives have a fitted effect of over 55% in size
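SW480 cells exposed to compounds for 48 hr at 37 C, 5% CO2, then Hoechst-stained 40 min. Nuclear DNA content imaged by fluorescence scanning (405 nm excitation, 500-530 nm emission); re-replication scored as increased high-intensity nuclei.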
KB-V1 cytotox: qHTS assay for MDR1-selective chemotherapeutics: Primary screen using the drug-selected MDR subline cells KB-V1; Potency, µM (series often up to 46.1 µM), hits mostly cytotoxic; KB-V1 MDR cells viability, CellTiter-Glo, 72 h; 400,000 tested, 3.4% active; AID 1347076, 2019; further: nearly all actives have a fitted effect of over 60% in size
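qHTS viability screen in drug-selected KB-V1 MDR cells: 72 h compound treatment at 37 degrees C, ATP luminescence end point.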
HT1080NT lethal: qHTS for induction of synthetic lethality in tumor cells producing 2HG: qHTS for the HT-1080-NT fibrosarcoma cell line. 360,000 tested, 1.6% active. AID 686970, 2013. HT-1080-NT fibrosarcoma viability, CellTiter-Glo ATP luminescence, 48 h. Potency, µM (top dose mostly 46.1 µM), most hits filed as cytotoxic;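 further: NT is the 2HG producing partner of a matched IDH1 knockdown line; nearly all actives have a fitted effect of over 55% in size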
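Read-out is CellTiter-Glo luminescence after 10 minutes at room temperature, following 48 hours' compound treatment of HT-1080-NT cells (750 cells/well, RPMI, 5% FBS, 37 degrees C).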
MCF10A rerep: A quantitative high throughput screen for small molecules that induce DNA re-replication in MCF 10a normal breast cells | Potency, µM (top dose mostly 46.1 µM), hits mostly activators | MCF 10A DNA re-replication, Hoechst nuclear intensity, 48 h | 350,000 tested, 2.9% active; further: nearly all actives have a fitted effect of over 50% in size
HT1080 IDH1KD tx: qHTS for induction of synthetic lethality in tumor cells producing 2HG: qHTS for the HT-1080-IDH1KD cell line. HT-1080 IDH1 knockdown viability, ATP luminescence, 48 h. 360,000 tested, 2% active. Potency, µM (titrated, usually from 46.1 µM), most hits filed as cytotoxic
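Luminescent ATP read-out (CellTiter-Glo, 10 min at room temperature) after 48 h compound exposure at 37 °C gave viability of IDH1-knockdown HT-1080 cells. Activity was normalised to DMSO and cell-free wells, then fitted as concentration-response curves.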
KB-3-1 cytotox: qHTS assay for MDR1-selective chemotherapeutics: Primary screen using the parental adenocarcinoma cell KB-3-1. Potency, µM (top dose mostly 46.1 µM), most hits filed as cytotoxic. 400,000 tested, 1.4% active. KB-3-1 viability, CellTiter-Glo ATP luminescence, 72 h; further: nearly all actives have a fitted effect of over 60% in size
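KB-3-1 parental drug-naive adenocarcinoma cells in DMEM/10% FBS, incubated 72 h at 37 C with pin-transferred compounds across a concentration series. Viability by CellTiter-Glo luminescence; concentration-response curves fitted after normalization.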
Numbers stand for hits; [ ] = another dose, or the depositor's remark. A selection: hits, their analogues and other compounds. The true share with any hit is near 8%. The call rests on the fitted dose curve; in most records, active means well fitted curve in the direction sought with a large enough effect; inconclusive means small, poorly fitted or top-dose-only effect, or another doubt; inactive means no such curve, though single readings can be large; an effect the other way counts as inactive or inconclusive.

How did Cc1ccccc1Cc1c(C)nc2c(C(=O)N3CCN(Cc4ccc5c(c4)OCO5)CC3)cnn2c1C do in these assays?
SW480 rereplic: inactive; KB-V1 cytotox: 8.2µM; HT1080NT lethal: inactive; MCF10A rerep: inactive; HT1080 IDH1KD tx: inconclusive; KB-3-1 cytotox: inactive

What do the screens show for `S=C(NCCc1ccccc1)N1CCN(C23CC4CC(CC(C4)C2)C3)CC1`?
SW480 rereplic: inconclusive; KB-V1 cytotox: inconclusive; HT1080NT lethal: inactive; MCF10A rerep: 5.8µM; HT1080 IDH1KD tx: inactive; KB-3-1 cytotox: inactive

How did COc1ccc(Cn2cc(C(=O)c3ccccc3)c(=O)c3cc(OC)ccc32)cc1 do in these assays?
SW480 rereplic: inactive; KB-V1 cytotox: inactive; HT1080NT lethal: inactive; MCF10A rerep: inactive; HT1080 IDH1KD tx: inactive; KB-3-1 cytotox: inactive

Results for COC(=O)c1scc(-c2ccc(C)cc2)c1S(=O)(=O)N1CCN(c2cccc(OC)c2)CC1 ?
KB-V1 cytotox: inactive; KB-3-1 cytotox: inactive

Results for Nc1nc2ccc(Cl)cc2cc1C(=O)NCCc1ccc(O)cc1 ?
KB-V1 cytotox: inconclusive; HT1080NT lethal: inactive; HT1080 IDH1KD tx: inconclusive; KB-3-1 cytotox: inconclusive

Results for Cc1cc2nc(SCCOC(=O)Nc3cccc(Cl)c3)nc(C)c2cc1C ?
SW480 rereplic: inactive; KB-V1 cytotox: inactive; HT1080NT lethal: inactive; MCF10A rerep: inconclusive; HT1080 IDH1KD tx: inactive; KB-3-1 cytotox: inactive

What do the screens show for `Cc1ccc(C(=O)N/N=C/c2ccc(-c3cccc(C(F)(F)F)c3)o2)cn1`?
SW480 rereplic: 7.3µM; KB-V1 cytotox: 8.2µM; HT1080NT lethal: inconclusive; MCF10A rerep: 9.2µM; HT1080 IDH1KD tx: 2.1µM; KB-3-1 cytotox: 6.5µM

Results for CCOC(=O)c1cccc(NC(=O)CN(c2ccc(OC)cc2)S(=O)(=O)c2c(C)noc2C)c1 ?
SW480 rereplic: inactive; KB-V1 cytotox: 9.2µM; HT1080NT lethal: inactive; MCF10A rerep: inactive; HT1080 IDH1KD tx: inactive; KB-3-1 cytotox: inactive

Results for Cc1ccc(S(=O)(=O)Nc2ccc(O)c3ncccc23)cc1 ?
SW480 rereplic: inactive; KB-V1 cytotox: inconclusive; HT1080NT lethal: inconclusive; MCF10A rerep: inactive; HT1080 IDH1KD tx: 13µM; KB-3-1 cytotox: inactive

How did CCCN1CNc2c(c(=O)[nH]c(=S)n2CCc2ccc(OC)cc2)C1 do in these assays?
HT1080NT lethal: inactive; HT1080 IDH1KD tx: inactive

How did COC(=O)c1cc(Cl)c(NC(=O)/C=C/c2ccc(Cl)cc2Cl)cc1OC do in these assays?
SW480 rereplic: inactive; KB-V1 cytotox: inactive; HT1080NT lethal: inactive; MCF10A rerep: 2.1µM; HT1080 IDH1KD tx: inactive; KB-3-1 cytotox: inactive

Results for Cc1ccc2nc3n(c(=O)c2c1)-c1cc2ccccc2cc1C(=O)NC3Cc1ccc(O)cc1 (centres undefined) ?
KB-V1 cytotox: inactive; HT1080NT lethal: 9.2µM; HT1080 IDH1KD tx: 13µM; KB-3-1 cytotox: inconclusive

Results for COc1cccc(N/C(SC)=C(/C#N)C(=O)NCc2cccs2)c1 ?
SW480 rereplic: inactive; KB-V1 cytotox: inconclusive; HT1080NT lethal: inactive; MCF10A rerep: inactive; HT1080 IDH1KD tx: inactive; KB-3-1 cytotox: inactive

How did CN1/C(=C\C(=O)c2cccs2)C(C)(C)c2ccccc21 do in these assays?
SW480 rereplic: inconclusive; KB-V1 cytotox: inconclusive; HT1080NT lethal: inactive; MCF10A rerep: 4.11µM; HT1080 IDH1KD tx: inactive; KB-3-1 cytotox: inactive

How did COc1ccc(S(=O)(=O)N2CCC(n3c(C)nc4cccnc43)CC2)cc1Cl do in these assays?
KB-V1 cytotox: inactive; KB-3-1 cytotox: inactive

How did COC(=O)c1ccc(NC(=O)N2CCN(c3nnc(C)c4c(C)n(-c5ccccc5)nc34)CC2)cc1 do in these assays?
KB-V1 cytotox: inactive; KB-3-1 cytotox: inactive

What do the screens show for `CCOC(=O)c1c(NC(=O)CCN2CCOCC2)sc(C)c1-c1ccccc1`?
SW480 rereplic: inactive; KB-V1 cytotox: inactive; HT1080NT lethal: inactive; MCF10A rerep: inconclusive; HT1080 IDH1KD tx: inactive; KB-3-1 cytotox: inactive

Results for Cc1cccc(OCc2ccc(-c3nc(C#N)c(NCc4cccnc4)o3)o2)c1 ?
KB-V1 cytotox: inactive; KB-3-1 cytotox: inactive

What do the screens show for `Cc1ccc(N2C(=O)C3C4C=CC(CNC(=S)Nc5cccc(Cl)c5)(O4)C3C2=O)cc1` (centres undefined)?
SW480 rereplic: inconclusive; KB-V1 cytotox: 12µM; HT1080NT lethal: inactive; MCF10A rerep: inactive; HT1080 IDH1KD tx: inactive; KB-3-1 cytotox: inactive

How did COc1cccc(C(=O)Nc2c(C(=O)N3CCN(c4ccc(F)cc4)CC3)oc3ccccc23)c1 do in these assays?
KB-V1 cytotox: inconclusive; KB-3-1 cytotox: inactive

How did CC(CNC(=O)c1ccc(CSc2nc3ccncc3n2Cc2cccc(F)c2)cc1)c1ccccc1 (centres undefined) do in these assays?
KB-V1 cytotox: inactive; KB-3-1 cytotox: inactive

How did O=C(c1cccc(F)c1)N1CCN(c2cc(N3CCCCC3)c(F)cc2[N+](=O)[O-])CC1 do in these assays?
SW480 rereplic: inactive; KB-V1 cytotox: 18µM; HT1080NT lethal: inactive[9.24 µM]; MCF10A rerep: inconclusive; HT1080 IDH1KD tx: inactive; KB-3-1 cytotox: inconclusive

How did NS(=O)(=O)c1ccc(NC(=O)Nc2ccc(C(F)(F)F)cc2)cc1 do in these assays?
SW480 rereplic: inactive; KB-V1 cytotox: inactive; HT1080NT lethal: inconclusive; MCF10A rerep: inconclusive; HT1080 IDH1KD tx: 21µM; KB-3-1 cytotox: inactive

What do the screens show for `CN(C)S(=O)(=O)c1cccc(NC(=O)Cc2ccc(Cl)cc2)c1`?
SW480 rereplic: inactive; KB-V1 cytotox: 21µM; HT1080NT lethal: inactive; MCF10A rerep: inconclusive; HT1080 IDH1KD tx: inactive; KB-3-1 cytotox: inactive

Results for COc1cc2ccccc2ccc1=NO ?
SW480 rereplic: inconclusive; KB-V1 cytotox: 16µM; HT1080NT lethal: inactive; MCF10A rerep: inconclusive; HT1080 IDH1KD tx: inactive; KB-3-1 cytotox: inconclusive

Results for CC1(C)CCC(C)(C)c2cc(NC(=O)c3ccc(C(=O)O)cc3)ccc21 ?
SW480 rereplic: inactive; MCF10A rerep: inactive

Results for CC(C)Cc1c2c([nH]c(=S)c1C#N)CCCC2 ?
SW480 rereplic: 13µM; KB-V1 cytotox: inconclusive; HT1080NT lethal: inactive; MCF10A rerep: inactive; HT1080 IDH1KD tx: inactive; KB-3-1 cytotox: inactive

Results for COc1ccc(NC(=O)CCN2C(=O)c3ccccc3C2=O)c(OC)c1 ?
SW480 rereplic: inactive; KB-V1 cytotox: inactive; HT1080NT lethal: inactive; MCF10A rerep: inactive; HT1080 IDH1KD tx: inactive; KB-3-1 cytotox: inactive

What do the screens show for `Cc1cccc(OCCCC(=O)Nc2nnc(C3CCCO3)s2)c1C` (centres undefined)?
SW480 rereplic: inactive; KB-V1 cytotox: inactive; HT1080NT lethal: inactive; MCF10A rerep: inactive; HT1080 IDH1KD tx: inactive; KB-3-1 cytotox: inactive
